Experiment [1] can be described thus: antimalarial activity against Dd2 strain (AID 2302;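 active = growth inhibition above 50% at the single 2 µM test dose, taken to imply half-maximal potency below 2 µM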;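 note: 0% = DMSO untreated growth and 100% = chloroquine plus artemisinin killed control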). Conditions: P. falciparum Dd2 in RBCs, LDH growth readout, 72 h; at 2 µM; stronger effect = higher value.
A short description of experiment [2]: human hepatoma cell viability loss – ATP luminescence, cytotoxicity control for P. falciparum antimalarial project, primary screen (AID 2303;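 active = inhibition above 50%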;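 note: 0% = DMSO wells and 100% = digitonin-killed cells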). Conditions: HepG2 viability, 24-48 h, at 10 µM, stronger effect = higher value.
Experiment [3] concerns the target L-lactate dehydrogenase (Plasmodium falciparum (isolate CDC / Honduras)) (UniProt Q27743). In words: PfLDH activity inhibition – cell lysate, 3D7 strain, counter-screen for P. falciparum growth inhibition project (AID 2304).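 Note: 0% = vehicle and 100% = reference inhibitor.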 The following applies: P. falciparum 3D7 crude extract, LDH APAD/NBT absorbance; at 2 µM; stronger effect = higher value. Background: Counterscreens check selectivity or assay interference.

The nature of experiment [4]: inhibition of 3D7 malaria parasite growth – strain 3D7 (AID 2306).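 Note: 0% = DMSO wells and 100% = chloroquine plus artemisinin control wells.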 Conditions: P. falciparum 3D7 erythrocytic growth, LDH absorbance, 72 h; at 2 µM; stronger effect = higher value.
Experiment [5] concerns the target Calcium-dependent protein kinase 1 (Plasmodium falciparum (isolate 3D7)) (UniProt P62344). In words: PfCDPK1 kinase inhibitors, biochemical, TCAMS library (AID 1159585; cut-off not given, nearly all actives have IC50 up to about 0.98 µM;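 note: inhibitors leave more ATP so luminescence rises with inhibition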). Conditions: recombinant PfCDPK1, Kinase-Glo ATP depletion luminescence.
Experiment [6] addresses Plasmodium falciparum protein kinase 6 (PK6, PF3D7_1337100) (UniProt Q8IDW1). In words: PfPK6 kinase inhibitors, biochemical, TCAMS library (AID 1159586). The following applies: recombinant PfPK6, Kinase-Glo ATP depletion luminescence. On the technique in general: Kinase-Glo measures the ATP left after a reaction by luminescence.
The target of experiment [7] is Protein kinase 7 (PK7), Plasmodium falciparum 3D7 (PF3D7_0213400) (UniProt Q7YTF7). In words: inhibition of Plasmodium PK7 catalytic activity – biochemical, TCAMS antimalarial set, Kinase-Glo luminescence (AID 1159587). Conditions: recombinant PfPK7, Kinase-Glo ATP depletion luminescence.
Chain of Protein kinase 7 (PK7), Plasmodium falciparum 3D7 (PF3D7_0213400) (Q7YTF7 1-343): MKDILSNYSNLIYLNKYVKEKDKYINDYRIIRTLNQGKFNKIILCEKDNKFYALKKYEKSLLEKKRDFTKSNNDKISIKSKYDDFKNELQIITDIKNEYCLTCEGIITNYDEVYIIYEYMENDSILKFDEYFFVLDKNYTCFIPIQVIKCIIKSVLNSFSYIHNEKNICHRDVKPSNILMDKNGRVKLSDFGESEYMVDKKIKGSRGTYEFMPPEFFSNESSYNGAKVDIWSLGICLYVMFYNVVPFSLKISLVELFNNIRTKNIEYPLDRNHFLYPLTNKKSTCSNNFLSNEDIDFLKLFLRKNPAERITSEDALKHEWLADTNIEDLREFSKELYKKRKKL
Experiment [8] has as its target Calcium-dependent protein kinase 4 (Plasmodium falciparum (isolate 3D7)) (UniProt Q8IBS5). In words: PfCDPK4 kinase inhibitors, biochemical, TCAMS library (AID 1159588; cut-off not given, nearly all actives have IC50 up to about 0.91 µM). Conditions: recombinant PfCDPK4, Kinase-Glo ATP depletion luminescence.
A short description of experiment [9]: P. berghei load reduction in hepatocytes – cell-based, HepG2, luciferase luminescence, HepG2 viability, primary screen (AID 624349; in the data active = parasite load remaining mostly below about 12%, no sharp cut-off; inactive = mostly above about 10%;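 note: 100% = mean of DMSO negative control wells on the same plate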). Conditions: P. berghei liver stage in HepG2, luciferase luminescence, concentration not given here; parasite load remaining: stronger effect = lower value; viability: measured here: HepG2 viability without parasites.
The nature of experiment [10]: signal quenchers or enhancers, Cy5 substrate/SSB – biochemical, NIH Clinical Collection, E. coli SSB, artefact control for HCV NS3 helicase inhibitor project (AID 743268). Conditions: Cy5-oligo bound E. coli SSB, fluorescence interference.
Experiment [11] relates to Hepatitis C virus NS3 helicase. In words: blockers of NS3h binding to DNA – biochemical, fluorescence polarization, NIH Clinical Collection, primary screen (AID 743270). The following applies: NS3 helicase binding to Cy5-dT15 DNA, stronger effect = higher value, concentration not given here.
The target of experiment [12] is Single-stranded DNA-binding protein (Escherichia coli (strain K12)) (UniProt P0AGE0). Briefly: SSB-ssDNA binding inhibitors – biochemical, fluorescence polarization, NIH Clinical Collection, counter-screen for HCV NS3 helicase inhibitor project (AID 743271; in the data active = inhibition above about 28%). The following applies: E. coli SSB-DNA binding, stronger effect = higher value, concentration not given here. A general note: Polarisation of emitted light reports the rotation of a fluorescent probe.

A short description of experiment [13]: compounds distorting NS3 helicase fluorescence signal – biochemical, NIH Clinical Collection, artefact control for HCV NS3 helicase inhibitor project (AID 743272).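 Note: HCV NS3 helicase with a Cy5 labelled single stranded DNA probe.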 Conditions: fluorescence interference counterscreen, HCV NS3 helicase assay; stronger effect = lower value.
Experiment [14] concerns Neuropilin-2 / VEGF-C interaction (human). Briefly: small molecules blocking Neuropilin-2/VEGF-C interaction – biochemical, microplate binding format, z-score (AID 743281). Conditions: microplate NRP2/VEGF-C binding assay; stronger effect = lower value.
Experiment [15] can be described thus: modulation of C. elegans fzo-1 (AID 1259413).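 Note: fzo-1 mutant C. elegans worms in liquid wells.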 Conditions: C. elegans fzo-1 modulator screen, mean read-out; stronger effect = higher value.
A short description of experiment [16]: viability loss with induced miR-34 in A549 – imaging, A549 dox-inducible miR-34, nuclei and caspase counts, primary screen (AID 1347080;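 active = compounds whose cell count with miR-34 switched on is under 0.7 times the count with it off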). Conditions: A549 miR-34 inducible, Hoechst nuclei count, 48 h.
Experiment [17] is described as follows: galactose survival enhancers in mitochondrial complex I cybrids – cell-based, galactose medium, ATP luminescence, primary screen (AID 1645843;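 active = z-score of at least 1.8 in each of two replicates, scored against plate mean and spread of sample wells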;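 note: positive z means more ATP and so rescue of galactose-driven cybrid death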). The following applies: complex I mutant cybrid cells, 72 h, stronger effect = higher value.
Another experiment has as its system F380Y. In words: BK channel mutant inhibitors and activators – cell-based, U2OS BacMam, thallium flux, beta subunits, selectivity assay, profiling panel (AID 1259406;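 active = thallium flux through the channel raised or lowered by more than 3 SD from vehicle-only wells, actives on both sides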;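 note: initial slope of Thallos dye fluorescence rise after thallium is added; log ratio against the mean of 0.3% DMSO vehicle wells on the same plate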). Conditions: U2OS BacMam BK variants, at 30 µM.
A further experiment has as its system F380Y/beta1. Described as above. Conditions: U2OS BacMam BK variants, at 30 µM.
The subject of another experiment is F380Y/beta2Delta. The description is as above. Conditions: U2OS BacMam BK variants, at 30 µM.
The subject of a further experiment is F380Y/beta4. Described as above. Conditions: U2OS BacMam BK variants, at 30 µM.
In experiment [18] the target is Calcium-activated potassium channel subunit alpha-1 (Homo sapiens) + Leucine-rich repeat-containing protein 26 (Homo sapiens) (UniProt Q12791+Q2I0M4). Described as above. The following applies: U2OS BacMam BK variants, F380Y/Slo1WT/gamma1, at 30 µM.
Chain of Calcium-activated potassium channel subunit alpha-1 (Homo sapiens) + Leucine-rich repeat-containing protein 26 (Homo sapiens) (Q2I0M4 whole entry, looked up, one chain of several): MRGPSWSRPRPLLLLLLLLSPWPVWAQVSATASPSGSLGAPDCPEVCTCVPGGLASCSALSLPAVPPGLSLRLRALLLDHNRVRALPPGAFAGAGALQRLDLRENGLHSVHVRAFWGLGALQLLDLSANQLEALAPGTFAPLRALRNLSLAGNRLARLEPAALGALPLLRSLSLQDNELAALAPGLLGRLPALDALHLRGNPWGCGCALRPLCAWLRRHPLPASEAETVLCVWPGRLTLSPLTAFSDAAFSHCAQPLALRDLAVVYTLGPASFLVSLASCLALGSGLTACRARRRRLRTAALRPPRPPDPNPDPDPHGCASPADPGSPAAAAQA
The subject of a further experiment is R275C. Described as above. Conditions: U2OS BacMam BK variants, at 30 µM.
Another experiment concerns R275C/beta1. The experiment is described as above. Conditions: U2OS BacMam BK variants, at 30 µM.
In a further experiment the test system is R275C/beta2Delta. The experiment is described as above. The following applies: U2OS BacMam BK variants, at 30 µM.
The next experiment has as its system R275C/beta4. The experiment is described as above. The following applies: U2OS BacMam BK variants, at 30 µM.
The subject of a further experiment is R275C/Slo1WT/beta2. The description is as above. The following applies: U2OS BacMam BK variants, at 30 µM.

Where “and” joins values, the source holds several entries; their conditions need not be identical. Equal values may be shown once. For part of these data: Results with a measured potency or affinity are listed apart. Calls of active or inactive are those of the source. Unless noted, the rule behind the calls is not given here.

Usually inhibition stands for the drop in the measured response relative to a control, in per cent. What is called viability is a read-out of living cells in per cent, often relative to untreated cells.

Chain of L-lactate dehydrogenase (Plasmodium falciparum (isolate CDC / Honduras)) (Q27743 whole entry, looked up): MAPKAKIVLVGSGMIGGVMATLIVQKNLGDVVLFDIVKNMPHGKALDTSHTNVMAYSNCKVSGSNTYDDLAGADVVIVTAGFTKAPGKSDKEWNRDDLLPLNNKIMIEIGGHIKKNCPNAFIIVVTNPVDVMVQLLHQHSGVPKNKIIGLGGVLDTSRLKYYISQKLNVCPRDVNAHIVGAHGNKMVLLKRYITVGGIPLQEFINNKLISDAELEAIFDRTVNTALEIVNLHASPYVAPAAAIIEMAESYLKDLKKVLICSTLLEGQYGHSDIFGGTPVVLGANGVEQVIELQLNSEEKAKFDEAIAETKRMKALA
Chain of Calcium-dependent protein kinase 4 (Plasmodium falciparum (isolate 3D7)) (Q8IBS5 whole entry, looked up): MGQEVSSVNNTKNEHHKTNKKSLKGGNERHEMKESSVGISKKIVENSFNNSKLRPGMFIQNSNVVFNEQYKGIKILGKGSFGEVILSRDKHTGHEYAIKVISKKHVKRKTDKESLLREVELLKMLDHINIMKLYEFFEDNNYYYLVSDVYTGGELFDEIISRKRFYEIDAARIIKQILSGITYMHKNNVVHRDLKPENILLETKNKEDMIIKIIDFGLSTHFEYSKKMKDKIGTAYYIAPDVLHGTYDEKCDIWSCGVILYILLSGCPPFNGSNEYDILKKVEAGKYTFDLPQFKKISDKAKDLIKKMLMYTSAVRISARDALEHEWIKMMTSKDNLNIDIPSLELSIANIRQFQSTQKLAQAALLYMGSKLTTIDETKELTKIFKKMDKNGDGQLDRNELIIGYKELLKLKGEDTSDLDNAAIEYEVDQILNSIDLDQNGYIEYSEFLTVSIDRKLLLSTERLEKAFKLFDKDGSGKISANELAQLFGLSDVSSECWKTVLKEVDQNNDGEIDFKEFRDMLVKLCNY
Chain of Calcium-dependent protein kinase 1 (Plasmodium falciparum (isolate 3D7)) (P62344 whole entry, looked up): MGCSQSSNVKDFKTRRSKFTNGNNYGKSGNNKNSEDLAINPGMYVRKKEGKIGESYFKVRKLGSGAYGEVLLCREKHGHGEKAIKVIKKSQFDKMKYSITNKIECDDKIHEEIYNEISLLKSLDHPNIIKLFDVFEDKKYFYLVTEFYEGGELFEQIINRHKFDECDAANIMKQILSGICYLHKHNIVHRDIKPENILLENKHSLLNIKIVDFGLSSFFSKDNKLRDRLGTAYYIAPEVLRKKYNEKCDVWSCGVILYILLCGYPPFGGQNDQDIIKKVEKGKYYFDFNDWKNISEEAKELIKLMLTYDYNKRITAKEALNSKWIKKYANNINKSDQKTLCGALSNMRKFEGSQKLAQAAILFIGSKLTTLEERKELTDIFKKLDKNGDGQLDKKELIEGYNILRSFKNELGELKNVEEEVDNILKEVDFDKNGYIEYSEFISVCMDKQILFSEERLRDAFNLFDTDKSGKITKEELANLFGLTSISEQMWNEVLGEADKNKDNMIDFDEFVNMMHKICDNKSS
Chain of Plasmodium falciparum protein kinase 6 (PK6, PF3D7_1337100) (Q8IDW1 1-305): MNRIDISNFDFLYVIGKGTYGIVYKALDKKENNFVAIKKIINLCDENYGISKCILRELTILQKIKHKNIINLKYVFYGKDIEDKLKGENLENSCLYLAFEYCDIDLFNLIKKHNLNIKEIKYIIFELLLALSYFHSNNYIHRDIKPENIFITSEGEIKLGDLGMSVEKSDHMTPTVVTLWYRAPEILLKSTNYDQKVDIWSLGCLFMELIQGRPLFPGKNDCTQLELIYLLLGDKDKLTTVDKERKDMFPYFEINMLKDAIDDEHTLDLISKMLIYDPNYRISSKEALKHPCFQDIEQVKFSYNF

Consider `FC(F)(F)c1cccc(N2CCC(CN3CCC(c4c[nH]c5ccccc45)CC3)CC2)n1`, for which the growth inhibition in [1] is 10% (inactive); in experiment [4], 84% (active). For the same compound, the results for the inhibition in experiment [2] and in experiment [3] were 41% (inactive) and -3% (inactive), respectively. For the same compound, the outcome in [5], in experiment [6], in experiment [7] and in experiment [8] was inactive.
Take `CC1=C(C(=O)NC2CCC(CN3CCC(c4c[nH]c5ccccc45)CC3)CC2)Cc2ccccc21` (stereo not drawn): the growth inhibition is 24% (inactive) and 15% (inactive) in experiment [1]; 97% (active) and 99% (active) in [4]. Besides, the inhibition is 41% (inactive) and 37% (inactive) in [2]; 6% (inactive) and 7% (inactive) in [3]. The outcome in experiment [5], in experiment [6], in experiment [7] and in [8] was inactive.
As for `COc1ccc(NC(=S)NC(NC(=O)CF)C(Cl)(Cl)Cl)cc1[N+](=O)[O-]` (stereo not drawn), the growth inhibition in [1] is -4% (inactive); in experiment [4], 97% (active). The inhibition in experiment [2] was 66% (active); in [3], 0% (inactive). Also, the result in experiment [5], in experiment [6], in experiment [7] and in experiment [8] was inactive.
As for `CC[C@H]1CN2CC[C@@H]1C[C@H]2[C@H](O)c1cc(-c2ccccc2)nc2ccc(O)cc12`, the growth inhibition in experiment [1] and in experiment [4] was 99% (active) each time. In addition, the values for the inhibition in experiment [2] and in experiment [3] were 14% (inactive) and -2% (inactive), respectively. In addition, the result in experiment [5], in [6], in experiment [7] and in experiment [8] was inactive.
Consider `CC(=O)N(Cc1cccc(-c2cccc(CNCc3ccc4c(c3)OCO4)c2)c1)C1CCN(Cc2ccccc2)CC1`, for which the growth inhibition was 21% (inactive) in [1] and 95% (active) in experiment [4]. Further, the inhibition in experiment [2] is 16% (inactive); in experiment [3], -5% (inactive). Further, the outcome in [5], in experiment [6], in [7] and in experiment [8] was inactive.
Regarding `CCOC(=O)C1(c2ccccc2)CCN(CCC(C#N)(c2ccccc2)c2ccccc2)CC1`, in experiment [9], the parasite load remaining is 6.85% (inactive). The viability in experiment [9] came to 62%. For the same compound, the fluorescence ratio in experiment [10] was 0.99 (inactive); in [13], 0.88 (inactive). The inhibition in [11] is 1.98% (inactive); in [12], 4.52% (inactive). In addition, the z-score in experiment [14] was -0.718 (inactive); in [17] it was -1.88 (inactive). In addition, the mean signal in experiment [15] was 215 (inactive). The fold change in experiment [16] (stronger effect = lower value) was 1.03 (inactive); in experiment [16] (measured here: relative caspase fold change +Dox/-Dox), 1.81. In addition, the cell count in experiment [16] (measured here: total cells with miR-34 induction, stronger effect = lower value) was 4740; in experiment [16] (measured here: total cells without miR-34 induction), 4590. The log fold change Tl+ flux is -0.0196 (inactive) in the experiment on F380Y; -0.0124 (inactive) in the experiment on F380Y/beta1; -0.00205 (inactive) in the experiment with F380Y/beta2Delta; 0.0154 (inactive) in the experiment on F380Y/beta4; -0.0542 (inactive) in experiment [18]; 0.0145 (inactive) with R275C. The log fold change Tl+ flux is -0.137 (active) in the experiment on R275C/beta1, -0.169 (active) in the experiment with R275C/beta2Delta, -0.00148 (inactive) in the experiment on R275C/beta4 and 0.0218 (inactive) with R275C/Slo1WT/beta2.

(Values after PubChem BioAssay.)
